Drawing on the supplement of paper PMC6555819, this text covers PBM binding z-score for twelve sequences.

Common to all, as to assay: PBM binding z-score (relative to random genomic background probes); higher = stronger binding; sequences stand for … in GC…GCGATTGACAGCGTAGAATGAAGG
Test [1] concerns RARb homodimer (NR concentration 270 nM). The essentials: (§1)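 Regression normalization was applied to scanned fluorescence from custom Agilent 4×180K protein-binding microarrays. Before scanning, arrays were incubated 1 h with ligand-free nuclear receptor dimers, and binding was detected with antibodies against each partner (one per run). Binding z-scores use the random background probes as reference.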

For test [2], the system named is RARg:RXRa (NR concentration 270 nM, RXRa partner concentration 90 nM). The essentials:
as §1

Test [3] deals with RARg homodimer (NR concentration 270 nM). The essentials:
as §1

In test [4] the test system is RXRa DBDmut IVT, anti-RXR (DBD mutation: RXRa K156A/R161A, NR concentration 90 nM). The essentials:
as §1

For test [5], the system named is RXRa homodimer (NR concentration 180 nM). The essentials: as §1
The test system of test [6] is THRa:RXRa (NR concentration 90 nM, RXRa partner concentration 90 nM). The essentials: as §1
The test system of test [7] is THRa homodimer (NR concentration 90 nM). The essentials:
as §1

The subject of test [8] is VDR:RXRa (NR concentration 270 nM, RXRa partner concentration 90 nM). The essentials:
as §1

The subject of test [9] is VDR homodimer (NR concentration 270 nM). The essentials: as §1

As for TCATATAGCTAATACAGGTGAAAGTCGGCATCTA, the PBM binding z-score in [1] was -0.00242; in test [2] it was 0.298; in test [3] it was 0.338; in test [4], 1.09; in test [5], 0.758; in test [6], 0.42. The PBM binding z-score was -0.541 in test [7], 0.529 in test [8] and -0.107 in [9].

TTACCAAGGTGACAGGTCGTTGATGCACGCCTTG: the PBM binding z-score in test [1] is 1.52; in test [2] it was 1.37; in test [3] it was 1.17; in test [4] it was 0.0135; in test [5], 1.61; in test [6], 2.19. For the same sequence, the PBM binding z-score is 1.19 in [7], 0.821 in [8] and 0.797 in test [9].

With CCTAGCAGGCAAATCTGGGTCACTCAAGGCTTGA, the PBM binding z-score in test [1] came to 1.85; in test [2], 1; in test [3], 0.802; in test [4], 0.0934; in test [5], 0.625; in test [6], 2.89. For the same sequence, the values for the PBM binding z-score in test [7], in test [8] and in test [9] were 0.513, 0.335 and -0.357, respectively.

As for CACACTAGGTCAAGGTCAAAGTCGGTTTGTGCCA, the PBM binding z-score was determined as 4.95 in [1]; 6.21 in [2]; 6.6 in test [3]; 3.28 in test [4]; 5.76 in [5]; 4.44 in test [6]. Also, the PBM binding z-score in test [7] is 4.03; in [8], 5.17; in test [9], 4.95.

For the sequence TATACACGGTCAAAGGCCAGAGTACGAATGTCGA, the PBM binding z-score came out at 2.33 in test [1]; 2.53 in test [2]; 2.87 in test [3]; 0.0328 in test [4]; 1.45 in [5]; 0.581 in test [6]. The figures for the PBM binding z-score in [7], in test [8] and in test [9] were -0.253, 0.598 and 0.761, respectively.

Turning to GGAACGATGGCAAAGTTGATAGCATCTGTCGACG, the PBM binding z-score in test [1] was -0.537; in test [2], -0.206; in [3], 0.0205; in test [4] it was -0.199; in test [5], -0.104; in test [6], -0.533. Further, the PBM binding z-score in [7] is -1.03; in [8] it was -0.351; in [9] it was -0.827.

Turning to CTACCAAGGTGAACAAGGTCGTAGATTACTATTC, the PBM binding z-score in test [1] is 1.98; in test [2], 2; in test [3] it was 1.6; in [4] it was 0.741; in [5], 2.24; in [6], 3.24. In addition, the PBM binding z-score in test [7] was 1.88; in [8], 5.56; in test [9], 1.72.

ATCGATAGGTCGAGGTGAGTATAGAGAAAGGGAA: the PBM binding z-score in test [1] is 1.05; in test [2] it was 1.68; in test [3], 2.13; in test [4] it was -0.314; in [5], 1.47; in test [6], 1.63. The PBM binding z-score was 0.0105 in test [7], 0.414 in test [8] and -0.206 in [9].

Consider CCTTACGGGTCCCGAGGTTATAGCACGACGAGCG, for which the PBM binding z-score in test [1] was 0.515; in test [2], 0.416; in test [3], 0.388; in test [4] it was -1.34; in test [5] it was 0.999; in test [6], 1.1. Also, the values for the PBM binding z-score in [7], in test [8] and in test [9] were 0.132, 0.198 and 0.162, respectively.

Take CAGCCTAGGTCAGGGCCAGTAGAGGAGGAACGTT: the PBM binding z-score was 2.31 in test [1]; 2.91 in [2]; 3.9 in [3]; -0.543 in test [4]; 1.35 in test [5]; 1.88 in test [6]. For the same sequence, the PBM binding z-score in test [7] was 0.411; in test [8] it was -0.0759; in [9] it was 0.169.

For TCTTGTAGATCAGCAGGTTGAGAAAGCTGGCCAA, the PBM binding z-score in test [1] was -0.505; in [2] it was -0.343; in test [3], -0.727; in [4], 0.441; in [5], 0.0477; in [6], -0.234. Also, the values for the PBM binding z-score in test [7], in test [8] and in [9] were -0.41, 0.543 and -0.222, respectively.

Turning to CCTTACGGGTCACGAGGTAATAGCACGACGAGCG, the PBM binding z-score is 3.32 in test [1]; 5.87 in [2]; 5.34 in test [3]; 1.67 in test [4]; 6.56 in [5]; 3.52 in [6]. The PBM binding z-score is 0.849 in test [7], 4.18 in test [8] and 0.979 in [9].
